# About 410 targets per protein were measured; listed, in parts, are those with the strongest signals and a random draw of the rest.
# Tests used:
# Test in all cases: glycan array binding signal (z-score within array); higher = stronger binding
# Conditions in all cases: glycan notation: IUPAC condensed, linker removed
# [1] = system: Gal(a1-3)Gal(b1-4)GlcNAc
# Procedure, shortened: (§1)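 From the Consortium for Functional Glycomics database, 3228 arrays were curated, keeping only those whose protein sequence was available. Binding is given as a within-array Z-score averaged across arrays sharing a protein sequence and across linkers. Negative Z-scores can be read as non-binding.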
# [2] = system: Gal(a1-3)Gal(b1-4)[Fuc(a1-3)]GlcNAc(b1-2)Man(a1-3)[Gal(a1-3)Gal(b1-4)[Fuc(a1-3)]GlcNAc(b1-2)Man(a1-6)]Man(b1-4)GlcNAc(b1-4)GlcNAc
# Procedure, shortened: as §1
# [3] = system: Gal(a1-3)Gal(b1-4)GlcNAc(b1-3)GalNAc
# Procedure, shortened: as §1
# [4] = system: Gal(a1-3)[Gal(a1-4)]Gal(b1-4)GlcNAc
# Procedure, shortened: as §1
# [5] = system: Gal(a1-3)Gal(b1-4)GlcNAc(b1-6)GalNAc
# Procedure, shortened: as §1
# [6] = system: Gal(a1-3)Gal(b1-4)[Fuc(a1-3)]GlcNAc
# Procedure, shortened: as §1
# [7] = system: Gal(a1-4)Gal(b1-4)Glc
# Procedure, shortened: as §1
# [8] = system: Gal(a1-4)GlcNAc
# Procedure, shortened: as §1
# [9] = system: Gal(a1-3)Gal
# Procedure, shortened: as §1
# [10] = system: Gal(a1-4)Gal(b1-4)GlcNAc
# Procedure, shortened: as §1
substance,measurement,setting,value
Actinohivin (Actinomycete K97),glycan array binding signal (z-score),[1],-0.163
same,glycan array binding signal (z-score),[2],0.092
"BambL (Burhholderia ambifaria), Q0B4G1",glycan array binding signal (z-score),[3],-0.314
same,glycan array binding signal (z-score),[4],-0.316
"Wza (Escherichia coli), P0A930",glycan array binding signal (z-score),[5],3.84
AgI/II Vhelical-GFP (Streptococcus mutans),glycan array binding signal (z-score),[2],-0.151
same,glycan array binding signal (z-score),[6],-0.245
Epa22,glycan array binding signal (z-score),[7],-0.375
same,glycan array binding signal (z-score),[8],10.5
AgI/IIC123-GFP (Streptococcus mutans),glycan array binding signal (z-score),[8],0.706
"SpGH101 (Streptococcus pneumoniae), Q8DR60",glycan array binding signal (z-score),[1],-0.162
LcI (Legionella pneumophila),glycan array binding signal (z-score),[9],-0.38
same,glycan array binding signal (z-score),[10],-0.363
